VACV mCherry inh – inhibitors of vaccinia virus infection (mCherry reporter signal); hit rate 0.63% among 310,000; Potency, µM (highest dose often 36.5 µM), for the others: at the top dose activity change, negative = inhibition, hits mostly inhibitors; AID 720579; Vaccinia virus mCherry reporter infection, fluorescence; calls by dose curve; tested in A549 cells; note: potency is the fitted concentration of half-maximal effect; % is set by controls: 0 for no effect and ±100 for the full control effect; nearly all actives have a fitted effect of over 35% in size
CHX counter – counter-screen for Shiga toxin inhibitors: cycloheximide protein synthesis inhibition. cell reporter, cycloheximide protein synthesis inhibition counterscreen. max response, %. hit rate 12% among 300,000; in the data active = max response mostly above about 13%, no sharp cut-off; inactive = mostly below about 14%; note: read at 38.3 µM for the half of the compounds with a filed dose; 0% is about no effect
LASV entry inh – blocks Lassa virus binding to or entry into cells; Lassa virus pseudotype entry inhibition, cell reporter; Potency, µM (titrated, usually from 37.9 µM), for inactives: at the top dose activity change, negative = inhibition, usual class: inhibitors; hit rate 1.2% among 300,000; AID 540256; calls by dose curve; tested in HEK293 cells; note: potency is the fitted concentration of half-maximal effect; % is set by controls: 0 for no effect and ±100 for the full control effect; nearly all actives have a fitted effect of over 50% in size
Shiga toxin inh – blocks Shiga toxin action in Vero cells | inhibition, % at 38.7 µM | AID 2315 | Vero cells, Shiga toxin protein synthesis inhibition reporter | hit rate 9.2% among 290,000; in the data active = inhibition mostly above about 28%, no sharp cut-off; inactive = mostly below about 43%; note: 0% is about no effect
Marburg entry inh – blocks Marburg virus binding to or entry into cells; hit rate 1.8% among 300,000; Marburg virus pseudotyped entry inhibition, cell reporter; Potency, µM (highest dose often 37.8 µM), for the others: at the top dose activity change, negative = inhibition, usual class: inhibitors; calls by dose curve; tested in HEK293 cells; note: potency is the fitted concentration of half-maximal effect; % is set by controls: 0 for no effect and ±100 for the full control effect
Vaccinia Venus – vaccinia inhibition (Venus reporter). hit rate 0.46% among 330,000. Vaccinia virus Venus reporter expression, fluorescence. Potency, µM (top dose mostly 36.5 µM), for the others: top-dose activity change, negative = inhibition, usual class: inhibitors; calls by dose curve; tested in A549 cells; note: potency is the fitted concentration of half-maximal effect; % is set by controls: 0 for no effect and ±100 for the full control effect; nearly all actives have a fitted effect of over 30% in size
Active calls of the source: *; i = inactive; u = inconclusive; x = no result shown; + = active, no number; [ ] = dose if it differs, or a comment. This excerpt belongs to a sample that is enriched for hits.

SMILES	VACV mCherry inh	CHX counter	LASV entry inh	Shiga toxin inh	Marburg entry inh	Vaccinia Venus
Cc1ccc(NC(=O)CSc2nc3c(c(=O)[nH]2)CCC3)cc1Cl	1%	x	-29%[46.1 µM]	x	u	-6%
CC(C)Nc1nc(Cl)nc(NCCOc2ccccc2)n1	u	18	u	20	14%[46.1 µM]	-8%
COc1ccc(OC(=O)c2cn(C)nc2C(F)(F)F)cc1	x	14	-10%	26	u	7%
Cn1c2ccccc2c2c(C(=O)N3CCN(c4cccc(Cl)c4)CC3)cn(C3CCCCC3)c(=O)c21	-18%	x	u	x	7.1µM*	-18%
COc1ccc(-c2nc3ccccc3n2Cc2ccc(Cl)cc2)cc1	-15%	x	u	x	u	-4%
NC(=O)NCCCC(NC(=O)c1ccc(C#CC2(O)CCCCC2)cc1)C(=O)O (configuration not stated)	-5%	0	u	-5	u	1%
COc1ccc(C(=O)O/N=C(\N)c2ccncc2)cc1OC	-15%	15*	u	25	u	-6%
O=C(CSc1cn(CCNC(=O)c2c(F)cccc2F)c2ccccc12)Nc1ccc(F)cc1	-15%	x	-2%[46.1 µM]	x	2%[46.1 µM]	-10%
O=C1C=C(N2CCCCC2)C2(CCCCC2)O1	i	6	x	-4	x	-2%
OC1(c2cccnc2)CCN(Cc2ccc3c(c2)CN(Cc2cccc(C(F)(F)F)c2)CCO3)CC1	-27%	x	x	x	x	-24%
O=C(Nc1ccc(F)cc1F)c1ccc(-n2cccn2)nc1	-8%	16*	0%	18	u	-20%
COc1ccc(-c2nnc(SCC(=O)/C(C#N)=C(\C)N)o2)cc1	x	38*	u	107*	u	x
CCc1c(C)sc(NC(=O)c2cc(C)on2)c1C#N	x	4	10%	20	-7%	x
O=C(O)c1ccc(N/N=C/c2cccc3cccnc23)cc1	1%	49*	x	83*	x	9%
O=c1c2cc(Br)ccc2nc2n1CCCCC2	-17%	29*	8%	55	u	-12%
COc1ccc(/C=N/n2c(-c3ccco3)nc3ccccc3c2=O)cc1	-19%	28	-5%	45*	2%	-14%
Cc1ccc2[nH]c3c(NCc4ccco4)ncnc3c2c1	u	19*	-28%	87*	10µM*	u
Cn1c(NCCN2CCCC2)nc2cc(-c3ccccc3)sc2c1=O	i	x	x	x	x	u
CN1c2ccccc2[C@@]2(O)C(=O)[C@@]1(C)[C@@H]1C=CCC[C@H]12	x	x	x	x	29%[14.2 µM]	x
CCOc1ccccc1C1Nc2ccccc2-c2nnc(SCc3ccccc3)nc2O1 (configuration not stated)	-5%	x	1%[46.1 µM]	x	10%[46.1 µM]	5%
CCCCc1nc2cc(C(=O)N3CCCCC3CC(=O)OCC)ccc2o1 (configuration not stated)	i	31*	6%	37	10%	-18%
CC(=O)Oc1ccc(-c2ccc(C(=O)Nc3cccc(S(=O)(=O)N4CCOCC4)c3)cc2)cc1	16µM*	9.4*	u	30	u	u
Cc1ccsc1/C=N\NC(=O)c1ccc2c(c1)OCO2	-18%	35*	10%	85*	-26%	-4%
Cc1cc(C(=O)OCC(=O)Nc2cc(S(=O)(=O)N(C)C)ccc2Cl)c2ccccc2n1	-17%	22	-24%	86*	13%	6%
O=C(COC(=O)CNS(=O)(=O)c1ccc(Br)cc1Cl)NC1CC1	i	x	2%[46.1 µM]	x	-12%	-8%
SMILES	VACV mCherry inh	CHX counter	LASV entry inh	Shiga toxin inh	Marburg entry inh	Vaccinia Venus
COCCn1c(-c2ccc(SC)cc2)nc2c1c(=O)[nH]c(=O)n2CC(C)C	-8%	24*	u	25	-10%[46.1 µM]	0%
CCOc1ccc(-c2cc(C(=O)NCCCN3CCOCC3)c3ccccc3n2)cc1	x	23*	x	40	x	x
O=C(Nc1cccc(-c2nc3ccccc3c(=O)o2)c1)c1ccccc1	i	12	-13%	-5	0%[46.1 µM]	-5%
CC(=O)Nc1scc(C)c1-c1nc2ccccc2s1	-17%	8	-15%	4	3%[46.1 µM]	-7%
O=C(CSC1=Nc2ccccc2C2CC=NN12)Nc1ccc2c(c1)OCO2 (configuration not stated)	i	16*	-2%[46.1 µM]	10	u	4%
COc1ccc(NC(=O)CCSc2nnnn2C)cc1	0%	25*	23%	51	24%	-4%
CCCC(=O)NC(c1ccccc1Cl)c1ccc2cccnc2c1O (configuration not stated)	1µM*	1	u	7	0.89µM*	u
Cc1ccnc(NCc2cc(Cl)ccc2O)c1	-5%	x	x	x	x	-13%
CNc1nc2c3ccccc3n(C(C)=O)c2s1	x	9	10%	-6	18%[46.1 µM]	-6%
CCC(C)c1ccc(OCc2ccc(C(=O)O)o2)cc1 (configuration not stated)	-13%	71*	u	105*	u	-13%
O=S(=O)(NC(=S)NC1CCCCC1)c1ccc(Br)cc1	-6%	-2	8%	14	7%[46.1 µM]	-3%
Fc1cccc(C2NN=C(c3ccccc3)S2)c1 (configuration not stated)	i	73*	u	112*	u	-15%
O=c1[nH]c(=O)n(Cc2ccccc2)c2nc(-c3ccc(Oc4ccc(F)cc4)c([N+](=O)[O-])c3)n(CCO)c12	-21%	0	u	-1	u	10µM*
CCc1ccc(NC(=O)c2sc3nc(C)c(Cl)c(C)c3c2N)cc1	-29%	x	23%[46.1 µM]	x	u	-23%
COc1ccc(CCC(=O)NCc2nc3cccnc3n2Cc2ccccc2)cc1	-11%	x	3%[46.1 µM]	x	x	-10%
Cc1ccc(NC(=O)c2cc(C)nc3ccccc23)c(C)c1	x	-2	x	x	x	x
CCOC(=O)c1ccc(N/C=C\C(=O)c2cccc(OC)c2)cc1	-4%	48*	20%	95*	u	-19%
O=C1CCCc2nc3c(cc21)C(O)Oc1c-3ccc2ccccc12 (configuration not stated)	-4%	49*	-9%	65*	-10%	-5%
O=C(Nc1ccc2c(c1)OCCO2)c1cnc2n(c1=O)CCS2	u	30*	5%	18	u	-26%
Cc1nn(-c2ccccc2)c2sc(C(=O)NC3CC3)cc12	x	52*	u	81*	1%	x
COc1ccc(CN2CCCC(CO)(Cc3cccc(Cl)c3)C2)cc1OC (configuration not stated)	i	-2	-42%[46.1 µM]	-8	u	-15%
CCc1ccc(S(=O)(=O)c2cn(CC)c3cc(N4CCCCC4)c(F)cc3c2=O)cc1	-11%	x	16%[46.1 µM]	x	x	-21%
CCOc1ccccc1N1CCN(C(=O)C2c3ccccc3Oc3ccccc32)CC1	x	3	7.1µM*	2	u	u
CC1=CC[C@@H](COc2ccccc2)O[C@@]2(C1)C(=O)N(Cc1ccc(F)cc1)c1ccccc12	x	x	x	x	-2%[14.2 µM]	x
